An excerpt weighted towards active compounds, which were near 2% of everything screened.
Neddyl block: cullin neddylation inhibition; TR-FRET cullin neddylation, biochemical; inhibition, % at 25 µM; P61081+Q13564; 360,000 compounds, 0.58% hits; in the data active = inhibition above about 36%
NadD inh: NadD (S. aureus) enzyme inhibition | purified NadD enzyme, colorimetric absorbance read-out | inhibition, % at 20 µM | 360,000 compounds, 0.78% hits | AID 602399; in the data active = inhibition above about 26%
ARNT-TACC3 inh: disruptors of human ARNT/TACC3 interaction | Q9Y6A5 | 390,000 compounds, 0.66% hits | AID 623870 | inhibition, % at 9.99 µM | AlphaScreen His-ARNT PAS-B/GST-TACC3 binding, luminescence; TACC3 fragment carries E629A point mutation;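 active = mean inhibition of replicates at least 50% and at least half of replicates each reaching 50%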;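 note: 0% = complete ARNT plus TACC3 wells and 100% = ARNT alone without TACC3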
HGIII-sPLA2 inh: Inhibits HGIII-sPLA2 liposome hydrolysis, primary screen. QFRET BODIPY PC-A2 liposome hydrolysis, fluorescence. inhibition, % at 12.2 µM. 370,000 compounds, 0.56% hits. AID 743126;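 active = inhibition above mean plus 3 SD of compounds lying within the high and low control bounds, cut at about 19% in these data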;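 note: 0% = median of test compound wells and 100% = no enzyme DMSO wells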
DAGLB inh: diacylglycerol lipase beta (human) inhibition; HEK293T DAGLB membrane lysate, EnzChek fluorogenic substrate; 340,000 compounds, 0.059% hits; inhibition, % at 5.17 µM; in the data active = inhibition above about 34%;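 note: 0% = enzyme with vehicle and 100% = wells lacking enzyme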
Target sequence (Q8NCG7 whole entry, looked up): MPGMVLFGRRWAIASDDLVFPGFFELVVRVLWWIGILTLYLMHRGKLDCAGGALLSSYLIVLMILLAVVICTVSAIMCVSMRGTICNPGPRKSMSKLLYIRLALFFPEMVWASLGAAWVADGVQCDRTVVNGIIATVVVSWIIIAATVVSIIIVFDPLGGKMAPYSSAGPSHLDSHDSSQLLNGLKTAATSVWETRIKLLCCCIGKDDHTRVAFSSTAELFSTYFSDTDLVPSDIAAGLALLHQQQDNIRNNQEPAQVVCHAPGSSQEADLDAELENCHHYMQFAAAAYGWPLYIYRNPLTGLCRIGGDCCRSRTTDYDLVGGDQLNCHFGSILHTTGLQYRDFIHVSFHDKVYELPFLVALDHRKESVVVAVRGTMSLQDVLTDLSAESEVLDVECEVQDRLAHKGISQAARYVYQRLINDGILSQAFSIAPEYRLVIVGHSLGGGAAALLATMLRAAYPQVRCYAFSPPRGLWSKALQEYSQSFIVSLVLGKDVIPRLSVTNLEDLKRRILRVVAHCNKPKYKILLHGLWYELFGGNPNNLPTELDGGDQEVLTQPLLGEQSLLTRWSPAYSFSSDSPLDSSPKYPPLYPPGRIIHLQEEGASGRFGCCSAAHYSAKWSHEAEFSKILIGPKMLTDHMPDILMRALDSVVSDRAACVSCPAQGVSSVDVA
Starred values were filed as active, the others as inactive; . = not tested or not shown.

SMILES	Neddyl block	NadD inh	ARNT-TACC3 inh	HGIII-sPLA2 inh	DAGLB inh
CCc1ccc2[nH]c3nc(N/N=C/c4ccc(O)cc4O)nnc3c2c1	-5	39*	0	-17	6
COCc1cn(CC[C@H]2CC[C@H](NC(=O)c3ccc(F)cc3)[C@H](CO)O2)nn1	.	.	-1	.	.
CO[C@@H]1CN(C)C(=O)c2cc(NC(=O)NC(C)C)ccc2OC[C@@H](C)N(Cc2ccccn2)C[C@@H]1C	.	.	-5	.	.
CNC[C@H]1OCCCC[C@H](C)Oc2ccc(NC(=O)NC3CCCCC3)cc2C(=O)N([C@H](C)CO)C[C@H]1C	.	.	-8	.	.
O=C(Nn1cnnc1)c1cc([N+](=O)[O-])cc([N+](=O)[O-])c1	-38	4	-2	-2	0
O=C(Nc1ccc(F)cc1)c1nc[nH]c1C(=O)O	1	11	54*	2	-9
COc1ccc(/C=N/NC(=O)c2cc3c(ccc4ccccc43)o2)cc1OC	.	-8	-7	-6	-3
C/C(=N\NC(=O)c1cc2ccccc2cc1O)c1cc2ccccc2o1	21	49*	0	0	2
N/C(=N\NS(=O)(=O)c1ccccc1)c1ccccn1	7	-1	67*	-1	-3
CC(C)C[C@@H](CN1CCC[C@@H]1CN1C(=S)NC[C@@H]1Cc1ccccc1)N1C[C@H](Cc2ccc(O)cc2)N(CC2CCCCC2)C1=S	0	-2	.	1	.
COCC(=O)N1C[C@H](C)[C@@H](OC)CN(C)C(=O)c2ccc(NC(=O)c3ccc(F)cc3)cc2OC[C@H]1C	.	.	-13	.	.
COc1ccc(C=NNC(=S)Nc2ccc(F)cc2)cc1OC	-11	2	4	23*	1
COc1cc(NC(C)CCCNC(C)C)c2ncccc2c1OC (configuration not stated)	-2	-3	59*	2	1
CCNC(=O)COC(=O)c1cc(-c2ccc(OC)cc2)nc2ccccc12	57*	5	1	-15	-2
O=C(N/N=C/c1cc(Cl)cc([N+](=O)[O-])c1O)NC12CC3CC(CC(C3)C1)C2	-8	40*	1	1	13
Cc1cccc(NC(=O)c2cc(-c3cc(C)ccc3O)n[nH]2)c1	8	-3	-5	-5	-6
O=C(O)c1cc(N2N=C(C(F)(F)F)/C(=C/C=C/c3ccco3)C2=O)ccc1Cl	18	42*	-11	-9	18
C=CCn1c(=O)/c(=C\c2ccccn2)s/c1=C(/C#N)C(=O)NCC1CCCO1 (configuration not stated)	-40	-1	2	8	-3
Cc1ccc(C(=O)N/N=C/c2ccc(-c3ccccc3[N+](=O)[O-])o2)cn1	-12	1	27*	-6	0
O=C(N/N=C/c1cc([N+](=O)[O-])ccc1O)c1cccc(NC(=O)c2cccc(Cl)c2)c1	5	63*	-5	7	0
CCc1cc(=O)oc2cc(OCC(=O)N3CCC(C(=O)O)CC3)ccc12	34	4	-10	11	-1
Cc1[nH]c(=O)[nH]c(=O)c1/C=N/NC(=O)CCNC(=O)OC(C)(C)C	-1	0	12	2	0
Cc1ccc(-n2c(SCC(=O)Nc3ccc(N4CCOCC4)cc3)nc3ccccc3c2=O)cc1	-80	10	-7	17	6
CC1=NN(c2ccc(C(=O)O)c(N)c2)C(=O)C1	11	-3	47*	-11	-2
Nc1ccc(N=Nc2ccccc2)c(N)n1	-72	-3	22	23*	16
SMILES	Neddyl block	NadD inh	ARNT-TACC3 inh	HGIII-sPLA2 inh	DAGLB inh
COc1ccc(CCn2c(=N)c(S(=O)(=O)c3ccccc3)cc3c(=O)n4ccccc4nc32)cc1	19	21	-4	3	0
O=C(Cc1csc(Nc2nc(=S)[nH]c3ccccc23)n1)NCc1ccccc1Cl	13	-3	-6	10	1
COc1ccccc1/C=C/C=N/n1c(-c2cc(C)[nH]n2)n[nH]c1=S	-3	6	-1	8	-1
CCS(=O)(=O)N[C@H]1CC[C@H](CC(=O)Nc2ccc(-c3ccccc3)cc2)O[C@@H]1CO	.	.	28	.	.
CN(CC(=O)Nc1ccccc1Cl)C(=O)COC(=O)c1ccc(-c2ccc(O)cc2)cc1	31*	2	-5	-21	0
O=C(Nc1ccccc1)N1C[C@@H]2[C@H](c3ccccc31)[C@@H](CO)N2C(=O)c1cccnc1	.	.	7	.	.

Screening data (PubChem BioAssay)
